Results from PubChem BioAssay (NCI).
This is part of a sample that, as a whole, favours compounds with a hit. Of some 83,000 tested, about 20% had one in any assay.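 Compound tested at a single concentration for 48 hours in 96-well plates; a percent growth value below 10 was scored as active.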 A number with no mark means an inactive call. Calls of active or inactive are those of the source.

How the values were obtained:
Test in all cases: NCI-60 one-dose screen, 48 h (100 = growth as untreated, 0 = no growth, -100 = all killed)
DU-145 prostate = conditions: 10 µM unless noted
K-562 leukemia = conditions: 10 µM unless noted
MALME-3M melanoma = conditions: 10 µM unless noted
MDA-MB-231 breast = conditions: 10 µM unless noted
RXF 393 renal = conditions: 10 µM unless noted
SF-268 CNS = conditions: 10 µM unless noted
SF-295 CNS = conditions: 10 µM unless noted
SF-539 CNS = conditions: 10 µM unless noted
UACC-257 melanoma = conditions: 10 µM
M14 melanoma = conditions: 10 µM unless noted
HCT-15 colon = conditions: 10 µM unless noted
HT29 colon = conditions: 10 µM unless noted
SNB-19 CNS = conditions: 10 µM unless noted
U251 CNS = conditions: 10 µM unless noted
PC-3 prostate = conditions: 10 µM unless noted
SK-MEL-5 melanoma = conditions: 10 µM unless noted
UACC-62 melanoma = conditions: 10 µM unless noted
LOX IMVI melanoma = conditions: 10 µM unless noted
SK-MEL-28 melanoma = conditions: 10 µM unless noted

| Structure (SMILES) | growth (DU-145 prostate) | growth (K-562 leukemia) | growth (MALME-3M melanoma) | growth (MDA-MB-231 breast) | growth (RXF 393 renal) | growth (SF-268 CNS) | growth (SF-295 CNS) | growth (SF-539 CNS) | growth (UACC-257 melanoma) | growth (M14 melanoma) | growth (HCT-15 colon) | growth (HT29 colon) | growth (SNB-19 CNS) | growth (U251 CNS) | growth (PC-3 prostate) | growth (SK-MEL-5 melanoma) | growth (UACC-62 melanoma) | growth (LOX IMVI melanoma) | growth (SK-MEL-28 melanoma) |
| --- | --- | --- | --- | --- | --- | --- | --- | --- | --- | --- | --- | --- | --- | --- | --- | --- | --- | --- | --- |
| O=C(CN1C(=O)CSC1=O)Nc1ccc(C(=O)/C=C/c2cc3ccccc3nc2Cl)cc1 | 90.3% | 37.2% | 91.8% | 90.4% | 17.6% | 78.8% | 77% | 79.1% | 75.3% | 83.7% | 79.3% | 17.4% | 83.4% | 77.2% | 70.5% | 34% | 74% | 37.5% | 95.4% |
| COc1cc(/C=N/n2cnc3oc(-c4ccccc4)cc3c2=N)cc(CN2CCCCC2)c1O | -82.8% (active) | 3.54% (active) | -81% (active) | -73.4% (active) | -66.7% (active) | -66.9% (active) | -96% (active) | -87.9% (active) | -27% (active) | -83.5% (active) | -79.8% (active) | -14.1% (active) | -41.3% (active) | -66.5% (active) | -31% (active) | -89.7% (active) | -74.8% (active) | -86.6% (active) | -85.8% (active) |
| O=C(Nc1ccccc1)Nc1nc2ccc([N+](=O)[O-])cc2s1 | 14.7% | 5.58% (active) | -10.8% (active) | -5.6% (active) | -21.6% (active) | 13.4% | 2.83% (active) | 9.38% (active) | -8.53% (active) | 13% | 8.64% (active) | 9.17% (active) | 13.9% | 6.41% (active) | 4% (active) | -46.5% (active) | 1.73% (active) | – | 20.2% |
| O=C1NC(=O)/C(=C/c2ccc(OCc3cc4ccccc4nc3Cl)cc2)S1 | 100% | 75.2% | 103% | 88.2% | 111% | 110% | 96.4% | 104% | 98% | 104% | 88.3% | 117% | 100% | 101% | 92% | 84.4% | 83.7% | 56.4% | 104% |
| O=C(Nc1cc(Cl)cc(Cl)c1)Nc1nc2ccc([N+](=O)[O-])cc2s1 | 16.9% | 3.25% (active) | -8.59% (active) | -0.651% (active) | -25% (active) | 15.4% | -57.2% (active) | 3.86% (active) | -14.5% (active) | -9.81% (active) | 2.76% (active) | 5.08% (active) | 21.3% | 6.61% (active) | 7.99% (active) | -76.5% (active) | -34.1% (active) | – | -2.55% (active) |
| Cc1cc(NS(=O)(=O)c2ccc(-c3cnc(C4CC4)o3)cc2)ccc1I | 26% | 11.6% | 48.8% | 40.9% | 10.8% | 65.1% | -2.36% (active) | 11.5% | 66.8% | 24.6% | 30.5% | 14.2% | 40.1% | 30.1% | 22.7% | 31.5% | 30.3% | – | 62% |
| O=C(/C=C1\C=CN(CCCCO)c2ccccc21)n1ccc2ccccc21 | 107% | 109% | 99.2% | 98.5% | 113% | 107% | 103% | 98.6% | 105% | 94.6% | 107% | 109% | 94.8% | 102% | 107% | 98.1% | 87.6% | 114% | 108% |
| CCNC(=NCCCN(C)C)N/C(N)=N/c1nc2ccccc2s1 | 99.5% | 65.9% | 97% | 73.6% | 65.4% | 94.8% | 92.4% | 82.9% | 104% | 97% | 77.4% | 69.9% | 90.1% | 79.3% | 80.3% | 93.4% | 97.6% | 73.5% | 93.1% |
| O=C(CCCCCCN1CC(=O)N2[C@@H](c3cc(F)cc(F)c3)c3[nH]c4ccccc4c3C[C@H]2C1=O)NO | 65.7% | 32.2% | 30.7% | 62% | 33.6% | 79.8% | 60% | 60.5% | 44.1% | 51.9% | 96.7% | 47.8% | 65.9% | 57.3% | 48.5% | 47.2% | 21.4% | 19.6% | 52.7% |
| CCCC(=O)NC(c1cccnc1)c1cc(C(C)=O)c2cccnc2c1O (configuration not stated) | 39.9% | 32.2% | 38.8% | 36.9% | 31.7% | 27.2% | 13.9% | 25.1% | 42.4% | 12.7% | 19.6% | 26.9% | 29.5% | 23.3% | 39.2% | 0.739% (active) | 1.58% (active) | 27% | 34.1% |
| O=C(Nc1ccc(Cl)cc1)Nc1nc2ccc([N+](=O)[O-])cc2s1 | 14% | 1.43% (active) | -21.3% (active) | -17.5% (active) | -37.2% (active) | 7.98% (active) | -57.9% (active) | -22.3% (active) | -32.6% (active) | -20.4% (active) | -42.7% (active) | 1.88% (active) | 11.5% | -11% (active) | -7.8% (active) | -83.7% (active) | -30.2% (active) | – | -12.3% (active) |
| Cc1cc(Cl)cc(NS(=O)(=O)c2ccc(-c3cnc(C4CC4)o3)cc2)c1 | 24.7% | 8.81% (active) | 65.4% | 35.4% | -0.916% (active) | 61.7% | 1.04% (active) | 6.15% (active) | 68.2% | 13.1% | 21.8% | 10.7% | 36% | 23.9% | 17.4% | 32.5% | 31.5% | – | 55.4% |
| O=C(/C=C/c1cn(-c2ccccc2)nc1-c1ccc(Cl)cc1)c1cc2ccccc2oc1=O | 63.7% | 58.4% | 66% | 55% | 95.7% | 90.8% | 48% | 68.4% | 93.5% | 72.8% | 58.9% | 62.1% | 54.3% | 35.1% | 53.3% | 72% | 52.7% | 37.3% | 93% |
| COc1cc2cc(Oc3ccc(NC(=O)Nc4cc(C(F)(F)F)cc(C(F)(F)F)c4)cc3)c(C)nc2cc1OCCN(C)C | 120% | 106% | 106% | 104% | 112% | 106% | 103% | 100% | 103% | 107% | 103% | 120% | 103% | 107% | 110% | 102% | 93.1% | 108% | 110% |
| O=C(/C=C1\C=CN(CCCCF)c2ccccc21)n1ccc2ccccc21 | 127% | 104% | 100% | 94.9% | 126% | 121% | 106% | 98.8% | 110% | 101% | 102% | 107% | 105% | 105% | 103% | 98.8% | 89.2% | 106% | 108% |
| O=C(Nc1cccc(Cl)c1)Nc1nc2ccc(-c3cccc4ccccc34)cc2s1 | 42.7% | 17.9% | 42.8% | 75.2% | 84.4% | 66.7% | 63.4% | 87% | 50.6% | 68.7% | 34.1% | 49.4% | 56.4% | 35.4% | 24.9% | 54.4% | 42.3% | – | 73.3% |
| COc1cc(/C=N/n2cnc3oc(-c4ccccc4)cc3c2=N)cc(CN2CCCC2)c1O | 7.65% (active) | 0.0184% (active) | -45% (active) | -70% (active) | 15.7% | 88.6% | 90.5% | 93.5% | 109% | 14.1% | -85.2% (active) | -48.2% (active) | 21.8% | -45.7% (active) | -68.6% (active) | 91.5% | 96.7% | -88.5% (active) | 91.6% |
